Molecules are shown by their SMILES. Several values for one entry are separate records, joined by “and”; a condition that tells them apart may be missing. Equal values may be shown once. Results filed as inconclusive are left out. A call without a number means that no potency is given here. Some structures have more than one record in an assay (separate samples or runs), and their calls can disagree. Activity calls are given as the source filed them. Unless noted, calls come from the whole dose curve; as a rule, active = well fitted curve in the direction sought with a large enough effect in the repeat runs; inconclusive = weak or mixed curves; inactive = no such curve, though single readings can be large; an effect the other way counts as inactive or inconclusive.

The target of one test is Estrogen receptor (Homo sapiens) (UniProt P03372). The test can be described thus: qHTS assay to identify small molecule agonists of the estrogen receptor alpha (ER-alpha) signaling pathway using the BG1 cell line (AID 743079). Note: nearly all actives have a fitted effect of over 20% in size. As to conditions: BG1Luc4E2 cells, ERE-luciferase agonist, 22 h; at 95 µM (top of the series).
Estrogen receptor (Homo sapiens), sequence (P03372 whole entry, looked up): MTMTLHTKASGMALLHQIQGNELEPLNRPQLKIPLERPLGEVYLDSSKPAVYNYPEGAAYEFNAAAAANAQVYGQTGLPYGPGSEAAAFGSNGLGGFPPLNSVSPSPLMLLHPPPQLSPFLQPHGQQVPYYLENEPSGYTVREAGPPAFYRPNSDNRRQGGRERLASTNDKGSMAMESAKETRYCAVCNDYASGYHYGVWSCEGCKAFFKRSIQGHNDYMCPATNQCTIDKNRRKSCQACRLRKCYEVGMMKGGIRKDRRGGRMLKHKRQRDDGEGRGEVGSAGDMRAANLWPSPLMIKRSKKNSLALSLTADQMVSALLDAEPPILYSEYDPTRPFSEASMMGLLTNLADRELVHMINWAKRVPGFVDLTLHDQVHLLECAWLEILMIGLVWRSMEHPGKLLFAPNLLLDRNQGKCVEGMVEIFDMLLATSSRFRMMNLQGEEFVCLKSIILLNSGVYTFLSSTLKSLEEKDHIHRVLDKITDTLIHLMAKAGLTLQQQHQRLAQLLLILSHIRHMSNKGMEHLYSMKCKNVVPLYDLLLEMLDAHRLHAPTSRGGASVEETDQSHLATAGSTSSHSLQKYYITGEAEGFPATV
For `BrCC1CO1` (centres undefined), the activation is 8.58% (inactive).

Take `O=C(Cl)C(Cl)(Cl)Cl`: the activation was 9.01% (inactive).

For `CCCCOC(C)=O`, the activation is -9.13% (inactive).

`OP(O)c1ccccc1`: the activation is 6.24% (inactive).

Take `CN(CCO)CCO`: the activation was -2.37% (inactive).

Turning to `O=C(Cl)/C=C/C(=O)Cl`, the activation was 5.56% (inactive).

In the case of `CC(C)(C)C(=O)Cl`, the activation was -4.71% (inactive).

System in a further test: not listed separately
The test is described as follows: qHTS assay to identify small molecule antagonists of the estrogen receptor alpha (ER-alpha) signaling pathway using the BG1 cell line (AID 743080; calls by dose curve;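 note: BG1 cells stimulated with 17beta-estradiol alongside compound; nearly all actives have a fitted effect of over 25% in size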). As to conditions: BG1Luc4E2 ERE-luciferase antagonist mode, luminescence; series mostly up to 70.3 µM. Summed up: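 After 5 days in phenol-red-free 10% charcoal-stripped FBS medium, BG1-Luc-4E2 cells were seeded, left 24 h at 37 C, co-treated with compounds and 17beta-estradiol for 21.5 h, then assayed for viability and luciferase.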
On the technique in general: In qHTS, concentration-response curves come from the screen itself.
For `Brc1c(Br)c(Br)c(Br)c(Br)c1Br`, the activity change, negative = inhibition is 17.5% [at 8.47 µM] (inactive).

Turning to `CC(C)(C1CCC(O)CC1)C1CCC(O)CC1` (centres undefined), the Potency entry was “inactive”.

As to `CCOc1cc(OP(=S)(OC)OC)nc(CC)n1`, the Potency result was “inactive”.

For `Cc1ccc(Cl)c(O)c1`, the Potency result was “inactive”.

For `O=C(Cl)C(Cl)(Cl)Cl`, the Potency entry is “inactive”.

On to `ClCC1CO1` (centres undefined), for which the Potency result was “inactive”.

In the case of `N#CN=C1SCCN1Cc1ccc(Cl)nc1`, the Potency entry was “inactive”.

Consider `CCCCOC(C)=O`, for which the Potency entry is “inactive”.

As for `Cn1c(N)nc2c3cccnc3ccc21`, the Potency entry was “inactive”.

With `CCNc1nc(Cl)nc(NC(C)(C)C)n1`, the Potency result was “inactive”.

For the compound `C(COCC1CO1)OCC1CO1` (centres undefined), the Potency result is “inactive”.

For `COc1ccccc1OC`, the Potency entry is “inactive”.

Regarding `CNC(=O)O/N=C(/CSC)C(C)(C)C`, the Potency result is “inactive”.

Consider `OCC(Cl)CCl` (centres undefined), for which the Potency result is “inactive”.

On to `O=C(O)C(Br)(Br)Br`, for which the Potency result is “inactive”.

In the case of `CCNP(=S)(OC)O/C(C)=C/C(=O)OC(C)C` (centres undefined), the Potency entry was “inactive”.

For `CCC(C(N)=O)N1CCCC1=O` (centres undefined), the Potency entry is “inactive”.

As for `O=C(Cl)/C=C/C(=O)Cl`, the Potency result is “inactive”.

For `C=C(C)[C@H]1CN[C@H](C(=O)O)[C@H]1CC(=O)O`, the Potency entry is “inactive”.

As to `CC(C)(C)C(=O)Cl`, the Potency entry is “inactive”.

System in another test: not listed separately
The test can be described thus: qHTS assay to identify small molecule antagonists of the estrogen receptor alpha (ER-alpha) signaling pathway using the BG1 cell line - cell viability counter screen (AID 743081).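 Note: compound given together with 17beta-estradiol as the ER stimulus; nearly all actives have a fitted effect of over 45% in size.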 As to conditions: BG1Luc4E2 viability, CellTiter-Fluor, 22 h; series mostly up to 70.3 µM.
On to `CC(Cc1ccccc1)NCCn1cnc2c1c(=O)n(C)c(=O)n2C` (centres undefined), for which the Potency result was “inactive”.

`Brc1c(Br)c(Br)c(Br)c(Br)c1Br`: the activity change, negative = cytotoxicity is 9.59% [at 8.47 µM] (inactive).

In the case of `BrCC1CO1` (centres undefined), the Potency entry was “inactive”.

For the compound `CC(C)(C1CCC(O)CC1)C1CCC(O)CC1` (centres undefined), the Potency entry is “inactive”.

In the case of `CCCCCCCCBr`, the Potency result is “inactive”.

In the case of `CCOc1cc(OP(=S)(OC)OC)nc(CC)n1`, the Potency result is “inactive”.

For the compound `Cc1ccc(Cl)c(O)c1`, the Potency result was “inactive”.

Regarding `O=C(Cl)C(Cl)(Cl)Cl`, the Potency result is “inactive”.

For `O=C(Cl)C(Cl)Cl`, the Potency result is “inactive”.

On to `ClCC1CO1` (centres undefined), for which the Potency result is “inactive”.

Turning to `N#CN=C1SCCN1Cc1ccc(Cl)nc1`, the Potency result is “inactive”.

As to `C#CCOC(=O)/C=C(C)/C=C/CC(C)CCCC(C)C` (centres undefined), the Potency entry is “inactive”.

With `NNCc1ccccc1`, the Potency result is “inactive”.

As to `C#CC(C)(C)O`, the Potency result is “inactive”.

Consider `CCCCOC(C)=O`, for which the Potency result was “inactive”.

`CN1COCN(Cc2cnc(Cl)s2)/C1=N\[N+](=O)[O-]`: the Potency result is “inactive”.

For `C=C(Cl)CCl`, the Potency result was “inactive”.

For `CCNc1nc(Cl)nc(NC(C)(C)C)n1`, the Potency entry is “inactive”.

Regarding `C(COCC1CO1)OCC1CO1` (centres undefined), the Potency result was “inactive”.

As for `COc1ccccc1OC`, the Potency result is “inactive”.

On to `c1ccc2c(c1)CCNC2`, for which the Potency entry is “inactive”.

With `CNC(=O)O/N=C(/CSC)C(C)(C)C`, the Potency entry was “inactive”.

As for `CN(C)CCN(C)C`, the Potency result is “inactive”.

Consider `CC(C)(C)c1cc(O)ccc1O`, for which the Potency entry was “inactive”.

For `OCC(Cl)CCl` (centres undefined), the Potency entry is “inactive”.

Regarding `O=C(O)C(Br)(Br)Br`, the Potency entry was “inactive”.

Take `CCOC(=O)CC(SP(=S)(OC)OC)C(=O)OCC` (centres undefined): the Potency result is “inactive”.

Take `Cc1ccc2c(c1)C1CN(C)CCC1N2` (centres undefined): the Potency result was “inactive”.

As to `OP(O)c1ccccc1`, the Potency entry is “inactive”.

`CCNP(=S)(OC)O/C(C)=C/C(=O)OC(C)C` (centres undefined): the Potency entry is “inactive”.

As to `CN(CCO)CCO`, the Potency result is “inactive”.

With `CCC(C(N)=O)N1CCCC1=O` (centres undefined), the Potency entry is “inactive”.

For the compound `C=C1CC[C@@]2(O)[C@H]3Cc4ccc(O)c5c4[C@@]2(CCN3CC2CC2)[C@H]1O5`, the Potency entry is “inactive”.

With `O=C(Cl)/C=C/C(=O)Cl`, the Potency result was “inactive”.

With `C=C(C)[C@H]1CN[C@H](C(=O)O)[C@H]1CC(=O)O`, the Potency entry was “inactive”.

Consider `Cc1ccc2cc(C)ccc2c1`, for which the Potency entry was “inactive”.

Regarding `CC(C)(C)C(=O)Cl`, the Potency entry is “inactive”.

A further test deals with Aromatase (Homo sapiens) (UniProt P11511). The test can be described thus: qHTS assay to identify aromatase inhibitors (AID 743083). Note: nearly all actives have a fitted effect of over 55% in size. Note: potency is the fitted concentration of half-maximal effect. As to conditions: MCF-7 aro ERE, testosterone-driven ERE luciferase, 24 h; series mostly up to 70.3 µM.
Aromatase (Homo sapiens), sequence (P11511 whole entry, looked up): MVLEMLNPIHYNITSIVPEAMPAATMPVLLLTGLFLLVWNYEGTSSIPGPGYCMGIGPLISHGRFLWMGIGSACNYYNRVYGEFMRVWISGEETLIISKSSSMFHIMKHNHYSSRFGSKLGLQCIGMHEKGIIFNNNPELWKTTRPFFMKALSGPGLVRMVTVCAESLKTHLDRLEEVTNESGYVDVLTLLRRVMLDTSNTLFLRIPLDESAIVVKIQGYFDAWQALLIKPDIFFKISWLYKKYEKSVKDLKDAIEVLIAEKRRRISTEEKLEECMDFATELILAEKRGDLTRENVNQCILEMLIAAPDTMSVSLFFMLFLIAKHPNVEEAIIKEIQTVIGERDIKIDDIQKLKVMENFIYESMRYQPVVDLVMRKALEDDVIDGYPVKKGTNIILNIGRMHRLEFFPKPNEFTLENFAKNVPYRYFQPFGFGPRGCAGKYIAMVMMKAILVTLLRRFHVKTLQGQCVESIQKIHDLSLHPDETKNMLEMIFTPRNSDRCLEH
As to `CC(Cc1ccccc1)NCCn1cnc2c1c(=O)n(C)c(=O)n2C` (centres undefined), the Potency entry was “inactive”.

Turning to `Brc1c(Br)c(Br)c(Br)c(Br)c1Br`, the activity, negative = inhibition is 14.6% [at 8.47 µM] (inactive).

For `BrCC1CO1` (centres undefined), the Potency entry is “inactive”.

Turning to `CC(C)(C1CCC(O)CC1)C1CCC(O)CC1` (centres undefined), the Potency result was “inactive”.

Take `CCCCCCCCBr`: the Potency result is “inactive”.

With `CCOc1cc(OP(=S)(OC)OC)nc(CC)n1`, the Potency entry is “inactive”.

On to `Cc1ccc(Cl)c(O)c1`, for which the Potency result was “inactive”.

For the compound `O=C(Cl)C(Cl)(Cl)Cl`, the Potency entry was “inactive”.

Turning to `O=C(Cl)C(Cl)Cl`, the Potency entry is “inactive”.

As to `ClCC1CO1` (centres undefined), the Potency entry was “inactive”.

Regarding `N#CN=C1SCCN1Cc1ccc(Cl)nc1`, the Potency result is “inactive”.

Take `C#CCOC(=O)/C=C(C)/C=C/CC(C)CCCC(C)C` (centres undefined): the Potency result was “inactive”.

`NNCc1ccccc1`: the Potency entry is “inactive”.

On to `C#CC(C)(C)O`, for which the Potency result was “inactive”.

With `CCCCOC(C)=O`, the Potency result is “inactive”.

Regarding `Cn1c(N)nc2c3cccnc3ccc21`, the Potency result was “inactive”.

On to `CN1COCN(Cc2cnc(Cl)s2)/C1=N\[N+](=O)[O-]`, for which the Potency entry was “inactive”.

Regarding `C=C(Cl)CCl`, the Potency result is “inactive”.

On to `CCNc1nc(Cl)nc(NC(C)(C)C)n1`, for which the Potency entry is “inactive”.

Take `C(COCC1CO1)OCC1CO1` (centres undefined): the Potency entry was “inactive”.

Turning to `COc1ccccc1OC`, the Potency result is “inactive”.

Consider `c1ccc2c(c1)CCNC2`, for which the Potency entry was “inactive”.

Regarding `CNC(=O)O/N=C(/CSC)C(C)(C)C`, the Potency entry is “inactive”.

Consider `CN(C)CCN(C)C`, for which the Potency result is “inactive”.

Turning to `CC(C)(C)c1cc(O)ccc1O`, the Potency result was “inactive and 26.6 µM (active)”.

For `OCC(Cl)CCl` (centres undefined), the Potency entry is “inactive”.

`O=C(O)C(Br)(Br)Br`: the Potency entry was “inactive”.

As to `CCOC(=O)CC(SP(=S)(OC)OC)C(=O)OCC` (centres undefined), the Potency result is “inactive”.

Turning to `Cc1ccc2c(c1)C1CN(C)CCC1N2` (centres undefined), the Potency result is “inactive”.

For the compound `OP(O)c1ccccc1`, the Potency entry was “inactive”.

Turning to `CCNP(=S)(OC)O/C(C)=C/C(=O)OC(C)C` (centres undefined), the Potency entry is “inactive”.

For `CN(CCO)CCO`, the Potency result is “inactive”.

As for `Cc1ccc(S(=O)(=O)N[C@@H](CCCCN)C(=O)CCl)cc1`, the Potency entry was “inactive”.

In the case of `CCC(C(N)=O)N1CCCC1=O` (centres undefined), the Potency result is “inactive”.

Take `C=C1CC[C@@]2(O)[C@H]3Cc4ccc(O)c5c4[C@@]2(CCN3CC2CC2)[C@H]1O5`: the Potency result was “inactive”.

Take `CCN(CCO)CCn1c(Cc2ccccc2)nc2c1c(=O)n(C)c(=O)n2C`: the Potency result was “inactive”.

With `O=C(Cl)/C=C/C(=O)Cl`, the Potency entry is “inactive”.

For the compound `C=C(C)[C@H]1CN[C@H](C(=O)O)[C@H]1CC(=O)O`, the Potency result was “inactive”.

Take `Cc1ccc2cc(C)ccc2c1`: the Potency result was “inactive”.

On to `CC(C)(C)C(=O)Cl`, for which the Potency entry is “inactive”.

Values taken from PubChem BioAssay (Tox21).
